Only some compounds are listed: those with a hit (about 2.8% of all), similar ones and a draw of the others.
PI4K2A block = inhibitors of human PI4K2A; Q9BTU6; purified PI4K2A, ADP-Glo luminescence, 1 h; active compounds read low; activity change, negative = inhibition, % at 76.9 µM; 420,000 tested, 0.13% active; AID 1346378; in the data active means activity change below about -50%; inconclusive means mostly about -30% to -49%;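 further: -100% = wells without enzyme as full effect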
Target sequence (Q9BTU6 whole entry, looked up): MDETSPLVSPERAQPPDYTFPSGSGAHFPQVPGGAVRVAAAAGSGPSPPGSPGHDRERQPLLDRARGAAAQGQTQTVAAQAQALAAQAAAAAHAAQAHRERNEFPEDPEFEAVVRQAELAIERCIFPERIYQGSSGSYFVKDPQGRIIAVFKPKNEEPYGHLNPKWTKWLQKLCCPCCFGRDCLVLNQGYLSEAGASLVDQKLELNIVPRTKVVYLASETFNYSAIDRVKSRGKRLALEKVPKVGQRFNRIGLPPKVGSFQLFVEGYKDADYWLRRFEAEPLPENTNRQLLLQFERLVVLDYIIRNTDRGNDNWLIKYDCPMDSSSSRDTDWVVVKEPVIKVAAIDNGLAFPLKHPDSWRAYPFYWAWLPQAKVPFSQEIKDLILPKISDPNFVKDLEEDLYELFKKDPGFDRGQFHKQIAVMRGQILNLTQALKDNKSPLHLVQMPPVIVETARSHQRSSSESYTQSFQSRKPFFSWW
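Compounds are screened against recombinant PI4K2A using PI as substrate and ATP, the latter dispensed at 300 microM. Reactions run one hour at ambient temperature before ADP-Glo detection; full inhibition defined by wells lacking enzyme.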
D3 antag = D3 dopamine receptor (human) antagonism; P35462; D3R cells, DiscoveRx beta-arrestin luminescence, antagonist mode; active compounds read low; max response, negative = inhibition, %; 360,000 tested, 2.5% active; in the data active means max response below about -50%; inconclusive means no clear call, values can overlap the other calls; further: on the % scale 0 is the no-effect control and ±100 the full control effect
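Cells plated overnight at 1500 cells/well, then exposed to library compounds with dopamine controls for 90 minutes at 37 degrees C. DiscoveRx reagent added for 30–60 minutes at room temperature; luminescence read, quantitative HTS format.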
D3 ag = agonists of human D3 dopamine receptor; D3R DiscoveRx beta-arrestin cells, luminescence, 90 min; 410,000 tested, 0.58% active; max activation, %; P35462; in the data active means max activation above about 30%; further: 0% is about no effect
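Cells at 1500/well, incubated overnight, then treated with pinned compounds (dopamine as control) for 90 min at 37 degrees C. DiscoveRx reagent added for 30 - 60 minutes at room temperature; luminescence read.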
LDHA inh = inhibitors of human lactate dehydrogenase A | P00338 | AID 1347041 | activity change, % (values are at about 110 or 230 µM) | purified LDHA, NADH/diaphorase-resazurin fluorescence; active compounds read low | 480,000 tested, 0.15% active; in the data active means activity change below about -30%; inconclusive means mostly about -25% to -30%;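 further: plate controls were DMSO wells for no effect and wells without enzyme for full effect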
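Enzyme activity of human lactate dehydrogenase 5 (2 nM; 0.06 mM NADH, 0.2 mM pyruvate, 5 min, RT) is measured via a resazurin/diaphorase fluorescence readout of residual NADH.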
Akt phos inh = inhibitors of Akt phosphorylation; Neuro2A IGF-stimulated pAkt S473 HTRF, 20 min; active compounds read low; activity change, % for hits at 50 µM; 360,000 tested, 0.32% active; in the data active means activity change below about -80%; inconclusive means mostly about -51% to -80%; further: on the % scale 0 is the no-effect control and ±100 the full control effect
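Neuro2A cells in DMEM with 0.5% FBS, overnight at 37 deg C, given compound at single 50 µM final, then IGF (6 nM final) for 20 min at 37 deg C. Lysed; phospho-Akt Ser473 by HTRF after 24 h, 665/615 ratio.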
RGS4 inh = blocks human RGS4-accelerated GTP hydrolysis. Transcreener GDP fluorescence polarization, RGS4-accelerated GTP hydrolysis. Potency, µM (doses to about 114 µM), for inactives: at the highest dose activity change, negative = inhibition, hits mostly inhibitors. 390,000 tested, 0.039% active. AID 504845; active means well fitted inhibition curve with a large enough effect; inconclusive means small, poorly fitted or top-dose-only effect; inactive means no such curve, though single readings can be large or run the other way; further: potency means the concentration at half of the fitted maximal effect; on the % scale 0 is the no-effect control and ±100 the full control effect; nearly all actives have a fitted effect of over 75% in size
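MLSMR compounds (23 nl, pin-transferred) preincubated 10 min at room temperature with a 500nM (2x) first reagent, then RGS4 at 900nM (2x) plus Transcreener GDP mix added; fluorescence polarization (620/688 nm) read before and after 90 min at 30 °C.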
* = called active by the depositor.

Screening COC(=O)c1ccc(OCCCCN2CC(C)OC(C)C2)cc1 (centres undefined) returned PI4K2A block 4, D3 antag -75*, D3 ag -15, LDHA inh -22, Akt phos inh inactive and RGS4 inh -28%.
For O=C(N1CCN(Cc2ccc3c(c2)OCO3)CC1)C12CC3CC(CC(C3)C1)C2 the results were PI4K2A block 0, D3 antag -64*, D3 ag -30, LDHA inh 2, Akt phos inh inactive and RGS4 inh 5%.
Screening CC1(C)Cc2c(sc(NC(=O)c3ccc(C(=O)c4ccccc4)cc3)c2C#N)C(C)(C)N1 returned PI4K2A block -4, D3 antag -57*, D3 ag -19, LDHA inh -6, Akt phos inh inactive and RGS4 inh -16%.
Cc1ccc(CNCc2ccccc2Cl)cc1 was read as PI4K2A block -3, D3 antag -67*, D3 ag -13, LDHA inh -3, Akt phos inh inactive and RGS4 inh 3%.
`COc1ccc(N2CCN(c3nc4ccc(C)cc4n4nnnc34)CC2)cc1` gave PI4K2A block -1, D3 ag 73*, LDHA inh 0 and RGS4 inh -8%.
COC(=O)c1[nH]c2ccc(C)cc2c1NS(=O)(=O)c1ccc(F)c(C)c1 was read as PI4K2A block 0, D3 antag -51*, D3 ag -9, LDHA inh -2, Akt phos inh inactive and RGS4 inh -33%.
Screening CCOc1ccccc1OCC(=O)Nc1ccc2[nH]c(=O)[nH]c2c1 returned PI4K2A block -1, D3 antag 3, D3 ag -2, LDHA inh 0, Akt phos inh inactive and RGS4 inh -27%.
c1ccc(COc2ccc(CN3CCN(c4ccccn4)CC3)cc2)cc1 was read as PI4K2A block -8, D3 antag -16, D3 ag 51*, LDHA inh -6, Akt phos inh inactive and RGS4 inh -22%.
For CC1Cc2ccccc2N1C(=O)Cn1cc(C(F)(F)F)ccc1=O (centres undefined) the results were PI4K2A block -8, D3 antag -117*, D3 ag -14, LDHA inh 2 and Akt phos inh inactive.
Screening Cc1ccc(-c2ccc(C3C4C=CCCC4(C)C(=O)N3Cc3ccccc3)c(F)c2)cc1 (centres undefined) returned RGS4 inh 4%.
For S=c1sc2c(s1)SCOCS2 the results were LDHA inh 7.
N#CC(C(=O)C(F)(F)F)c1ccccc1 (centres undefined) was read as LDHA inh 3.
COC(C[C@H]1O[C@H]1[C@H](O)[C@H](C)OCc1ccccc1)OC was read as PI4K2A block 0, D3 antag 12, D3 ag 37*, LDHA inh -4, Akt phos inh inactive and RGS4 inh 7%.
Screening CC(SCc1ccccc1)C(=O)c1c[nH]c2ccccc12 (centres undefined) returned LDHA inh 12.
Screening COc1ccc(Cn2c(CO)cnc2SCc2ccc(F)cc2)cc1 returned PI4K2A block -2, D3 ag -1, LDHA inh 0 and RGS4 inh 5%.
N#C/C(=C/c1ccccc1OCc1cccc(C(F)(F)F)c1)C(=O)NCc1ccc(F)cc1 was read as LDHA inh 11.
NC(=O)CC(NC(=O)Cc1ccc(Br)cc1)c1ccc(N2CCC(Br)CC2)c([N+](=O)[O-])c1 (centres undefined) was read as PI4K2A block 4, D3 antag -28, D3 ag -24, LDHA inh -22, Akt phos inh inactive and RGS4 inh -14%.
`CC[C@@H](C(=O)[C@@H](C)[C@@H](O)[C@H](C)[C@@H]1O[C@@H]([C@@H](CC)C(=O)O)CC[C@@H]1C)[C@H]1O[C@]2(C=C[C@@H](O)[C@]3(CC[C@@](C)([C@H]4CC[C@](O)(CC)[C@H](C)O4)O3)O2)[C@H](C)C[C@@H]1C` gave PI4K2A block -1, D3 antag 373, D3 ag 249*, LDHA inh -3, Akt phos inh inactive and RGS4 inh 9%.
Cc1ccccc1CN1CCN(c2nc3c(c(=O)[nH]c(=O)n3C)n2CCC(C)C)CC1 was read as LDHA inh 12.

Screens as filed in PubChem BioAssay.
